Test results as given in PubChem BioAssay (NCATS).
Unmarked numbers belong to inactive results. Records with an inconclusive call do not appear. Active and inactive are the calls of the source. Unless noted, calls follow the shape of the dose curve; as a rule, active = well fitted curve in either direction with a large enough effect (not every such curve was filed as active); inconclusive = small, poorly fitted or top-dose-only effect, or another doubt; inactive = flat fitted curve, though single readings scatter.

Tests used:
[1] = target: Lysosomal acid glucosylceramidase (Homo sapiens) (UniProt P04062); assay: Glucocerebrosidase-p2 (AID 348; in the data active = potency below about 10 µM; also: potency is read from the fitted curve at half-maximal effect); conditions: purified GBA, blue fluorogenic substrate, 40 min
Method in brief: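 Normal human glucocerebrosidase (0.2 nM) with blue fluorogenic substrate (80 uM final) in citrate/phosphate pH 5.9 with 10mM sodium taurocholate, 0.01% tween-20; 40 min RT, NaOH/glycine stop; fluorescence Ex 365/Em 440; AC50 from a titration from 0.6 nM upwards.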

[2] = AP1 Signaling Pathway (AID 357); conditions: ME-180 AP-1-bla reporter, EGF-induced, beta-lactamase ratio, 5 h; at 7.69 µM (top of the series) unless noted;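 also: ME-180 reporter cells stimulated with EGF at its EC50 level; % is scaled to controls: 0 for no effect and ±100 for the full control effect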
Method in brief: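 Titration-series screen for positive or negative modulators of EC50 EGF-induced signaling in ME-180 cells carrying an AP-1-driven beta-lactamase reporter. After 5 hours at 37 degrees Celsius, CCF4 460nm/530nm emission ratio gave %Activity; AC50 values derived.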

[3] = target: Cytochrome P450 1A2 (Homo sapiens) (UniProt P05177); assay: p450-cyp1a2 (AID 410; calls by dose curve; also: potency is read from the fitted curve at half-maximal effect;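 as to activity change, negative = inhibition: -100% = full effect of reference inhibitor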); conditions: recombinant CYP1A2, luciferin-ME demethylation, luminescence; series mostly up to 11.4 µM
Method in brief: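 O-Demethylation of luciferin 6' methyl ether by human CYP1A2 is monitored as luciferase luminescence. Substrate sits at Km (100uM); enzyme is 20nM. Values are scaled to 57 uM furafylline as maximal inhibition.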

[4] = NFAT Signaling Pathway (AID 444); conditions: Jurkat NFAT-bla M1, carbachol, beta-lactamase ratio, 5 h; at 7.69 µM (top of the series) unless noted;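 also: carbachol stimulus at about its EC50 of 1 µM final; % is scaled to controls: 0 for no effect and ±100 for the full control effect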
Method in brief: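 Read-out: CCF4 FRET ratio (460 nm/530 nm) after 1 h RT dye loading, used for %activity and AC50 from titration series. Cells: Jurkat NFAT-β-lactamase/M1 line, treated with compound plus 1 uM carbachol for 5 h, 37 °C.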

[5] = Stat Signaling Pathway (AID 446); conditions: ME-180 (cervical carcinoma) SIE beta-lactamase reporter, IL-6 stimulated, 5 h; at 7.69 µM (top of the series) unless noted;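 also: ME-180 cervical cancer cells given 40 pM IL-6 alongside compound; SIE-controlled beta-lactamase reporter measured as 460/530 nm FRET emission ratio; % is scaled to controls: 0 for no effect and ±100 for the full control effect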
Method in brief: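 Emission at 460 and 530 nm (excitation 405 nm) reports SIE-controlled beta-lactamase in ME-180 cells. Cells received compound with 40 pM IL-6 for 5 hrs at 37 C; data scaled between 300 pM IL-6 and 125 nM JAK-inhibitor controls.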

[6] = target: Glucocorticoid receptor (Homo sapiens) (UniProt P04150); assay: GR-GFP Redistribution (AID 450;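 active = compounds whose dose series gives a full or clear partial fitted curve of increased nuclear translocation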; also: potency is read from the fitted curve at half-maximal effect); conditions: U2OS GR-GFP nuclear translocation, laser cytometry, 2 h
[7] = target: Glucocorticoid receptor (Homo sapiens) (UniProt P04150); assay: GR-EFC Redistribution (AID 451; calls by dose curve; also: potency is read from the fitted curve at half-maximal effect); conditions: CHO-K1 GR-EFC translocation, beta-gal luminescence, 2 h
Method in brief: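 Translocation of GR-ED fusion to nuclear EA restores b-gal, read by luminescence after 1 h room-temperature detection. Engineered CHO-K1 biosensor cells, 1,000/well, exposed 2 h at 37 C to titrations up to 46 uM final.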

[8] = target: Mitogen-activated protein kinase 10 (Mus musculus) (UniProt Q61831); assay: JNK3 AlphaScreen Assay (AID 530); conditions: JNK3 lysate, c-Jun phosphorylation; series mostly up to 11.4 µM;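 also: kinase came from lysate of stimulated human HepG2 cells; signal reports phosphorylation of biotinylated GST-cJun 1-79 at Ser73 with 10 µM ATP; % is scaled to controls: 0 for no effect and ±100 for the full control effect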
Method in brief: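 qHTS titrations with 15 min compound pre-incubation before adding ATP (10 uM final). Read-out: AlphaScreen of Ser73-phosphorylated biotin-GST-cJun using HepG2 lysate JNK3 activated by IL-1β and TNFα.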

[9] = target: 3',5'-cyclic-AMP phosphodiesterase 4B (Homo sapiens) (UniProt Q07343); assay: qHTS Assay for Inhibitors of PDE-IV (AID 607; active = well fitted activation curve with a large enough effect in the main read-out, with a control signal flat, not every such curve was filed as active; also: % of control where 0% means no effect); conditions: HEK293 ACTOne CNG channel cells, membrane potential fluorescence; series mostly up to 22.9 µM
Method in brief: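 The readout is membrane depolarisation from a cAMP-sensing CNG channel, detected with a potential dye at ex 535/em 590. Cells were HEK293-derived (endogenous PDE-IV) at 1000 cells/well, titrated up to 22.9 uM final.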

[10] = target: Cytochrome P450 3A4 (Homo sapiens) (UniProt P08684); assay: qHTS Assay for Activators of Cytochrome P450 3A4 (AID 885; active = well fitted curve in the direction sought with a large enough effect; an effect the other way counts as inactive or inconclusive; also: nearly all actives have a fitted effect of over 65% in size); conditions: recombinant CYP3A4, Luciferin-PPXE luminescence, 60 min; series mostly up to 11.4 µM
Method in brief: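 Activators are scored by enhanced luminescence from CYP3A4 conversion of luciferin-PPXE (25uM, equal to KM) to luciferin, after 60 min at RT with an NADPH-regenerating system.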

[11] = target: Cytochrome P450 2C19 (Homo sapiens) (UniProt P33261); assay: qHTS Assay for Inhibitors and Substrates of Cytochrome P450 2C19 (AID 899; active = well fitted curve in the direction sought with a large enough effect; an effect the other way counts as inactive or inconclusive; also: potency is read from the fitted curve at half-maximal effect; nearly all actives have a fitted effect of over 60% in size); conditions: recombinant CYP2C19, luciferin-H EGE luminescence; series mostly up to 11.4 µM
Method in brief: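 Reactions contain 5nM enzyme, 10uM Luciferin-H EGE (KM) and 50mM KPO4; compound preincubates 10 min at 37C, NADPH regeneration starts turnover for 60 min. Luminescence after detection reagent gives activity.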

[12] = target: Cytochrome P450 2D6 (Homo sapiens) (UniProt P10635); assay: qHTS Assay for Inhibitors and Substrates of Cytochrome P450 2D6 (AID 891; active = well fitted curve in the direction sought with a large enough effect; an effect the other way counts as inactive or inconclusive; also: nearly all actives have a fitted effect of over 60% in size; also: potency is read from the fitted curve at half-maximal effect); conditions: recombinant CYP2D6, luciferin-ME EGE luminescence; series mostly up to 11.4 µM
Method in brief: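 Luminescent read-out of luciferin formed by 5 nM human CYP2D6 demethylating 30 uM Luciferin-ME EGE (Km level) over 60 min at room temperature after NADPH regeneration addition. Data normalized to full inhibition by 1.43 uM quinidine.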

Cytochrome P450 2C19 (Homo sapiens), sequence (P33261 whole entry, looked up): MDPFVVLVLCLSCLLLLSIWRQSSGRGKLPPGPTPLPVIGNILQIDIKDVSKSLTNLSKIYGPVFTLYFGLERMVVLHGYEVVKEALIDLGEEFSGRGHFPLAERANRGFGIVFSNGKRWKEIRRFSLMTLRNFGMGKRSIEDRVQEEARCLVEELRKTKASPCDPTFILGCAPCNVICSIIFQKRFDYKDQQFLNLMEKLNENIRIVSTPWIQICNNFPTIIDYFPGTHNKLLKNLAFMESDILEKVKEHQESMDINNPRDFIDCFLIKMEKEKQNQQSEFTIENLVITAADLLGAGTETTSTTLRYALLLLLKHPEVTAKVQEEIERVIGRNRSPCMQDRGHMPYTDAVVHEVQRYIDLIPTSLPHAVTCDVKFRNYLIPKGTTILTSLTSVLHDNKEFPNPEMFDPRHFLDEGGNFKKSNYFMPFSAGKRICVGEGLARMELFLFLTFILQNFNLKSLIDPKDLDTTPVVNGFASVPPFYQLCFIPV
Cytochrome P450 2D6 (Homo sapiens), sequence (P10635 whole entry, looked up): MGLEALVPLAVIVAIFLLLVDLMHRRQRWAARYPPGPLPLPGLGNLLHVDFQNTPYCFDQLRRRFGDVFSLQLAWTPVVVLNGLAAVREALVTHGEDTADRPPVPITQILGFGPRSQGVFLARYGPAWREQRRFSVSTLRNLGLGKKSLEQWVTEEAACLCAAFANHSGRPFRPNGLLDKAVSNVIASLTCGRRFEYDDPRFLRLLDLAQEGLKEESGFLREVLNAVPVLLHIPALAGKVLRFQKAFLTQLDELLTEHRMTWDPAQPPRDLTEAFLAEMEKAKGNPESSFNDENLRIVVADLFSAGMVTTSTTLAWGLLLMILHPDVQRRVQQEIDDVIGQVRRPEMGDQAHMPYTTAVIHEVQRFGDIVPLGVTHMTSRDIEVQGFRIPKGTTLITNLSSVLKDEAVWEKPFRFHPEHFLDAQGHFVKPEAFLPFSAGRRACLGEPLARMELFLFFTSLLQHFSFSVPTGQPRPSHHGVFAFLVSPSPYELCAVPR
3',5'-cyclic-AMP phosphodiesterase 4B (Homo sapiens), sequence (Q07343 whole entry, looked up): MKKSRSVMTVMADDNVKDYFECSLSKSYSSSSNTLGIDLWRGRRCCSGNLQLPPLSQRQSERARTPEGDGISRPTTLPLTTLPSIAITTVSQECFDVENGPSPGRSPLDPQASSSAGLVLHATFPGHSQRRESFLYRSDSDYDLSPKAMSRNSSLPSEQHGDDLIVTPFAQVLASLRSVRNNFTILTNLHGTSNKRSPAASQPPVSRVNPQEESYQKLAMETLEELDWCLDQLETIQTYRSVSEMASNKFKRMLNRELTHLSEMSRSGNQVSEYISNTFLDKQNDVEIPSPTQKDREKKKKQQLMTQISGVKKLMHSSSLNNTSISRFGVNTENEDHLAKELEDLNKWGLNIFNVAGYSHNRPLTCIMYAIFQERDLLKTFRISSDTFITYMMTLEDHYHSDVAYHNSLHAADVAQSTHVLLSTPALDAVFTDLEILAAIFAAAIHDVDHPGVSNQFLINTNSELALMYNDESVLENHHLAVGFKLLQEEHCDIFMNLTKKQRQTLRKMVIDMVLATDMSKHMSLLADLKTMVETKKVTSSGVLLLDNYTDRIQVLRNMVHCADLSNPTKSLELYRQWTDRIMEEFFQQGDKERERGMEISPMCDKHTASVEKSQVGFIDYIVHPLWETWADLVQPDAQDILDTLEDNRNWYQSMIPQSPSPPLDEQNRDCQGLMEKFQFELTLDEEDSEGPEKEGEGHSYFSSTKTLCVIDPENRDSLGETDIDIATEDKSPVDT
Glucocorticoid receptor (Homo sapiens), sequence (P04150 whole entry, looked up, the tested form may be a part): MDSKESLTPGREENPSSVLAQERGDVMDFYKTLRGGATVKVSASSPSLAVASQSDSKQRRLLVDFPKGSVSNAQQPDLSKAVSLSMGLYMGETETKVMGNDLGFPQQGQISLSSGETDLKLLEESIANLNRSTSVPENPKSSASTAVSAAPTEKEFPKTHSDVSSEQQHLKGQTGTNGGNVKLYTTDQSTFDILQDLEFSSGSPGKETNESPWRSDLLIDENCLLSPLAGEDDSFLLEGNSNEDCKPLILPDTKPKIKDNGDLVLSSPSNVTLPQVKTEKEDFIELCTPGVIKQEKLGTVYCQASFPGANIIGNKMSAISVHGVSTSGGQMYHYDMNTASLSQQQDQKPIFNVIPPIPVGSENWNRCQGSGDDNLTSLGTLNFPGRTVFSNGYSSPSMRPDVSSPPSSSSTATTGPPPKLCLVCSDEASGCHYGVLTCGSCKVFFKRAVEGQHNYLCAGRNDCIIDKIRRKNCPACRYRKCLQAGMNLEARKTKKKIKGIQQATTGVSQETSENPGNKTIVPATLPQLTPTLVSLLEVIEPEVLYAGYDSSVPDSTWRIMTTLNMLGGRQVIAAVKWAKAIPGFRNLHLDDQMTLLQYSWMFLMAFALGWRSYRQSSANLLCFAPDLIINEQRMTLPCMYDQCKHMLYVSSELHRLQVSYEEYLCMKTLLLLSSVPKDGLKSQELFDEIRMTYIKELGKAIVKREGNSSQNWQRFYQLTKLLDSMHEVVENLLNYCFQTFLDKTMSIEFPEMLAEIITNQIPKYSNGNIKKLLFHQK
Cytochrome P450 3A4 (Homo sapiens), sequence (P08684 whole entry, looked up): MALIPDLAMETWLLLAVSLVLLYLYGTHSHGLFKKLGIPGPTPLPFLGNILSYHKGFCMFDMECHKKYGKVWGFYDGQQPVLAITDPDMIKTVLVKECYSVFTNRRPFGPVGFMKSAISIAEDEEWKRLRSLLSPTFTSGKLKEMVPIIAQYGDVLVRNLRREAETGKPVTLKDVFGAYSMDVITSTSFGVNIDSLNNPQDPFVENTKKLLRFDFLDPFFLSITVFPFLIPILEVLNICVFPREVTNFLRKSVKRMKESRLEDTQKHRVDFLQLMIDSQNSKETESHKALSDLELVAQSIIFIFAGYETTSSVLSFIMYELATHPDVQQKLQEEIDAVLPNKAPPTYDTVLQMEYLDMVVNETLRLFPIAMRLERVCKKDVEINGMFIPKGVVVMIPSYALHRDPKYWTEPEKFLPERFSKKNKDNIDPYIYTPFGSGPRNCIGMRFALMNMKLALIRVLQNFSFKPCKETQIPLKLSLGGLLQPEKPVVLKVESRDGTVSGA
Cytochrome P450 1A2 (Homo sapiens), sequence (P05177 whole entry, looked up): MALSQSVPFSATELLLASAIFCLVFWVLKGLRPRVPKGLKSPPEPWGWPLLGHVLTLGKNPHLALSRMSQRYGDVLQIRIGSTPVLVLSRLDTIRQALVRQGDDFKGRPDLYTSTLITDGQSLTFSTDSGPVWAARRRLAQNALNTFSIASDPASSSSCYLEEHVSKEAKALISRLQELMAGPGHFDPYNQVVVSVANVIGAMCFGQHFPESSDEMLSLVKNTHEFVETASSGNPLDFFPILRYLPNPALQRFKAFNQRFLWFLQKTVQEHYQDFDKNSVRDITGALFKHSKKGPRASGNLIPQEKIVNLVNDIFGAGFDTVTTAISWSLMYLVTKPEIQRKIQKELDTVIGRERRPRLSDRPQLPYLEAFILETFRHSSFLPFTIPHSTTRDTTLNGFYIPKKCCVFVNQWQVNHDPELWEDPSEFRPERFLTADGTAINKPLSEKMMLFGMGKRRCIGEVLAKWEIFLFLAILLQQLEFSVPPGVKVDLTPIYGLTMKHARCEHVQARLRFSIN
Lysosomal acid glucosylceramidase (Homo sapiens), sequence (P04062 whole entry, looked up): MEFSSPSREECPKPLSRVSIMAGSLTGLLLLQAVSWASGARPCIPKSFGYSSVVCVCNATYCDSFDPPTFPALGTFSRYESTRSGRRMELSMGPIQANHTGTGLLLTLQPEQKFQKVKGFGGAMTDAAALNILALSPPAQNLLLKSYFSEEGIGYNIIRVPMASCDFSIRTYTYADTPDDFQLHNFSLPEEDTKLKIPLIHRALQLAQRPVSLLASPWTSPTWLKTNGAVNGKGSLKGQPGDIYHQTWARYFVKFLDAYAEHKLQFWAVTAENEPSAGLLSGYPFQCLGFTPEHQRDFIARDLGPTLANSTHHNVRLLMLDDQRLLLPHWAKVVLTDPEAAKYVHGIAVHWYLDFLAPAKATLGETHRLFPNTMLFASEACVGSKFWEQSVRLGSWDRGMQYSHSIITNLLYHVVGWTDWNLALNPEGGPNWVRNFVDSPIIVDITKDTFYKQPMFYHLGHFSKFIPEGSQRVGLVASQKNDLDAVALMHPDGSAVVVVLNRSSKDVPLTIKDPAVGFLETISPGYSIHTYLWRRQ

Row | SMILES | Potency [1] [µM] | activity change, negative = inhibition [2] [%] | Potency [3] | activity change, negative = inhibition [4] [%] | activity, negative = inhibition [5] [%] | Potency [6] [µM] | Potency [7] [µM] | Potency [8] | Potency [9] | Potency [10] | Potency [11] | Potency [12] | activity change, negative = inhibition [3]
1 | Nc1nc(SCc2ccccc2)c2ncn(Cc3ccccc3)c2n1 | > 11.4 | -24.3 | 0.251 µM (active) | 9.29 | -3.2 | > 46 | > 9.22 | inactive | inactive | inactive | 2.51 µM (active) | – | –
2 | Cc1cc(C(=O)CSC(=S)SC(C)(C)C)ccc1Cl | > 11.4 | 7.67 | 1.58 µM (active) | -16.2 | -27.2 | > 46 | > 9.22 | inactive | inactive | inactive | – | – | –
3 | Cc1ccc([C@@H](O)c2cnc(C)n2Cc2ccccc2)cc1 | > 11.4 | -7.71 | inactive | -10.9 | -4.84 | > 46 | > 9.22 | inactive | inactive | inactive | 1.26 µM (active) | 0.631 µM (active) | –
4 | COc1cc2nncc(SCc3ccc(Cl)c(Cl)c3)c2cc1OC | > 11.4 | 0.364 | 0.794 µM (active) | 1.06 | -13.6 | > 46 | > 9.22 | inactive | inactive | inactive | 2.51 µM (active) | – | –
5 | NCCNS(=O)(=O)c1ccc(N)cc1 | > 11.4 | 3.42 | inactive | -2.06 | 3.19 | > 46 | > 9.22 | inactive | inactive | inactive | – | – | –
6 | Cc1cc(O)c(C(C)C)cc1NC(=O)Nc1cccc2ccccc12 | > 11.4 | -27.4 | 0.794 µM (active) | -15.2 | -19 | > 46 | > 9.22 | inactive | inactive | inactive | 0.0501 µM (active) | – | –
7 | CN[C@@H](c1ccncc1)[C@@H](NC)c1ccncc1 | > 11.4 | 11.4 | inactive | -1.07 | -0.841 | > 46 | > 9.22 | inactive | inactive | inactive | – | – | –
8 | O=C(O)[C@@H]1[C@@H](C(=O)NCc2ccncc2)[C@@H]2C=C[C@@H]1O2 | > 11.4 | 4.03 | 5.01 µM (active) | 8.48 | -1.14 | > 46 | > 9.22 | inactive | inactive | inactive | – | – | –
9 | O=[N+]([O-])c1cc(Cl)cc2c1nc(NCCO)c1ccccc12 | > 11.4 | -24 | 0.02 µM (active) | 22.6 | -3.56 | > 46 | > 9.22 | inactive | inactive | inactive | – | – | –
10 | Br/C(=N\Nc1nn[nH]n1)c1ccncc1 | > 11.4 | 9.43 | inactive | 24.2 | 1.9 | > 46 | > 9.22 | inactive | inactive | inactive | – | inactive | –
11 | N#CCCSC(=S)[C@H]1CCCC1=N | > 11.4 | 13.5 | 3.16 µM (active) | -9.46 | -9.66 | > 46 | > 9.22 | inactive | inactive | inactive | – | – | –
12 | Cc1cnc2cc(Cl)ccc2c1SCC(=O)O | > 11.4 | -8.88 | – | -0.25 | -11.6 | > 46 | > 9.22 | inactive | inactive | inactive | – | – | -2.3% [at 2.29 µM]
13 | COc1c(O)ccc2c1CN1CCc3cc4c(cc3[C@@H]1C2)OCO4 | > 11.4 | -4.62 | 0.501 µM (active) | -25.2 | 7.58 | > 46 | > 9.22 | inactive | inactive | inactive | – | 0.158 µM (active) | –
14 | Cc1[nH]c2c(C)ccc(C)c2c1CC(=O)O | > 11.4 | -6.88 | 3.16 µM (active) | 10.6 | 9.85 | > 46 | > 9.22 | inactive | inactive | inactive | 0.316 µM (active) | – | –
